# According to PubChem BioAssay (NCI):
# This is part of a sample that, as a whole, favours compounds with a hit. Of some 83,000 tested, about 20% had one in any assay.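 In brief: 96-well plates, 48 h treatment, single concentration, percent growth endpoint.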 A number with no mark means an inactive call. Activity calls are given as the source filed them. How the source made its calls: active means growth percent below 10; inactive means the rest.
# Columns and labels:
# Test in all cases: NCI-60 one-dose screen, 48 h (100 = growth as untreated, 0 = no growth, -100 = all killed)
# [1] = test system: SR leukemia; settings: 10 µM unless noted
# [2] = test system: RPMI-8226 leukemia
# [3] = test system: OVCAR-8 ovarian
# [4] = test system: OVCAR-5 ovarian
# [5] = test system: OVCAR-4 ovarian
# [6] = test system: SK-OV-3 ovarian
# [7] = test system: OVCAR-3 ovarian
# [8] = test system: HS 578T breast
# [9] = test system: NCI/ADR-RES ovarian
# [10] = test system: IGROV1 ovarian
compound,measurement,setting,value
COc1cc(/C=C/C(=O)c2ccc(S(=O)(=O)NCCNc3nc(N(C)C)nc(N4CCOCC4)n3)cc2)cc(OC)c1OC,growth,[1],-28.2% (active)
same,growth,[2]; 10 µM unless noted,-14.5% (active)
same,growth,[3]; 10 µM unless noted,-49.5% (active)
same,growth,[4]; 10 µM unless noted,-33.1% (active)
same,growth,[5]; 10 µM unless noted,8.16% (active)
same,growth,[6]; 10 µM unless noted,60.3%
same,growth,[7]; 10 µM unless noted,-42.2% (active)
same,growth,[8]; 10 µM unless noted,19.9%
same,growth,[9]; 10 µM unless noted,-39.1% (active)
COc1ccc2ccccc2c1/C=C1\SC(=Nc2ccc(O)cc2)NC1=O,growth,[1],20.8%
same,growth,[2]; 10 µM unless noted,-12.7% (active)
same,growth,[3]; 10 µM unless noted,9.1% (active)
same,growth,[4]; 10 µM unless noted,10.3%
same,growth,[5]; 10 µM unless noted,56.2%
same,growth,[6]; 10 µM unless noted,29.6%
same,growth,[10]; 10 µM unless noted,11.3%
same,growth,[7]; 10 µM unless noted,35.5%
same,growth,[9]; 10 µM unless noted,-5.75% (active)
Cc1ccc(N=Nc2c(N)nn3c(-c4cc5cc(Br)ccc5oc4=O)ccnc23)cc1,growth,[1],50.2%
same,growth,[2]; 10 µM unless noted,93.5%
same,growth,[3]; 10 µM unless noted,54%
same,growth,[4]; 10 µM unless noted,54.8%
same,growth,[5]; 10 µM unless noted,102%
same,growth,[6]; 10 µM unless noted,98.6%
same,growth,[7]; 10 µM unless noted,108%
same,growth,[8]; 10 µM unless noted,69.4%
same,growth,[9]; 10 µM unless noted,29%
COc1ccc(C(=O)c2c(N)c(C#N)cn2-c2ccc([N+](=O)[O-])cc2)cc1,growth,[1],94.5%
same,growth,[2]; 10 µM unless noted,108%
same,growth,[3]; 10 µM unless noted,88.5%
same,growth,[4]; 10 µM unless noted,107%
same,growth,[5]; 10 µM unless noted,101%
same,growth,[6]; 10 µM unless noted,93.9%
same,growth,[7]; 10 µM unless noted,122%
same,growth,[8]; 10 µM unless noted,95.2%
same,growth,[9]; 10 µM unless noted,98.2%
Cc1cn(-c2cc(NC(=O)c3ccc(C)c(-n4cc(-c5cnc6cccnn56)nn4)c3)cc(C(F)(F)F)c2)cn1,growth,[1],23.2%
same,growth,[2]; 10 µM unless noted,53.9%
same,growth,[3]; 10 µM unless noted,92.4%
same,growth,[4]; 10 µM unless noted,58.3%
same,growth,[5]; 10 µM unless noted,100%
same,growth,[6]; 10 µM unless noted,124%
same,growth,[7]; 10 µM unless noted,124%
same,growth,[8]; 10 µM unless noted,108%
same,growth,[9]; 10 µM unless noted,94.5%
O=C(N/N=C/c1ccc(Cl)cc1)c1ccc(OCc2nc3ccc(Cl)cc3[nH]2)cc1,growth,[1],3.65% (active)
same,growth,[2]; 10 µM unless noted,40.3%
same,growth,[3]; 10 µM unless noted,-12.1% (active)
same,growth,[4]; 10 µM unless noted,35.4%
same,growth,[5]; 10 µM unless noted,-8.33% (active)
same,growth,[6]; 10 µM unless noted,14.5%
same,growth,[7]; 10 µM unless noted,-20.3% (active)
same,growth,[8]; 10 µM unless noted,25.2%
same,growth,[9]; 10 µM unless noted,45.4%
CC/C(=C(\c1ccc(O)cc1)c1ccc(OCCN(C)C(=O)CCOCCNC(=O)c2ccc3c(c2)CN([C@@H]2CCC(=O)NC2=O)C3=O)cc1)c1ccccc1,growth,[2]; 1 µM,99.1%
same,growth,[2]; 10 µM,93.9%
same,growth,[3]; 1 µM,103%
same,growth,[3]; 10 µM,77.6%
same,growth,[4]; 1 µM,93.4%
same,growth,[4]; 10 µM,79.5%
same,growth,[5]; 1 µM,109%
same,growth,[5]; 10 µM,96.1%
same,growth,[6]; 1 µM,82.7%
same,growth,[6]; 10 µM,87.9%
same,growth,[10]; 1 µM,70.4%
same,growth,[10]; 10 µM,53.6%
same,growth,[7]; 1 µM,93.7%
same,growth,[7]; 10 µM,105%
same,growth,[8]; 1 µM,75.9%
same,growth,[8]; 10 µM,69.3%
same,growth,[9]; 1 µM,106%
same,growth,[9]; 10 µM,102%
CCCSc1nnc(-c2sc3nc4ccccc4n3c2C)o1,growth,[1],107%
same,growth,[2]; 10 µM unless noted,97.7%
same,growth,[3]; 10 µM unless noted,107%
same,growth,[4]; 10 µM unless noted,111%
same,growth,[5]; 10 µM unless noted,104%
same,growth,[6]; 10 µM unless noted,121%
same,growth,[7]; 10 µM unless noted,117%
same,growth,[8]; 10 µM unless noted,109%
same,growth,[9]; 10 µM unless noted,98.7%
CN1CCc2c(sc3ncnc(N/N=C/c4cccc(Cl)c4Cl)c23)C1,growth,[1],8.87% (active)
same,growth,[2]; 10 µM unless noted,-16% (active)
same,growth,[3]; 10 µM unless noted,-38.6% (active)
same,growth,[4]; 10 µM unless noted,88%
same,growth,[5]; 10 µM unless noted,-24.8% (active)
same,growth,[6]; 10 µM unless noted,90.6%
same,growth,[7]; 10 µM unless noted,25.1%
same,growth,[8]; 10 µM unless noted,38.2%
same,growth,[9]; 10 µM unless noted,49.4%
CS(=O)(=O)Nc1cccc(-n2cnc3cc(-c4ccc(O)cc4)ccc32)c1,growth,[1],32.1%
same,growth,[2]; 10 µM unless noted,27.2%
same,growth,[3]; 10 µM unless noted,30.8%
same,growth,[4]; 10 µM unless noted,56%
same,growth,[5]; 10 µM unless noted,67.1%
same,growth,[6]; 10 µM unless noted,35.6%
same,growth,[7]; 10 µM unless noted,30.7%
same,growth,[8]; 10 µM unless noted,40.8%
same,growth,[9]; 10 µM unless noted,29.8%
CC/C(=C(/c1ccc(O)cc1)c1ccc(OCCN(C)C(=O)COCCOCCNC(=O)Cc2ccc3c(c2)CN([C@@H]2CCC(=O)NC2=O)C3=O)cc1)c1ccccc1,growth,[2]; 1 µM,90.3%
same,growth,[2]; 10 µM,72%
same,growth,[3]; 1 µM,93.9%
same,growth,[3]; 10 µM,21.9%
same,growth,[4]; 1 µM,95.3%
same,growth,[4]; 10 µM,86.6%
same,growth,[5]; 1 µM,101%
same,growth,[5]; 10 µM,59.2%
same,growth,[6]; 1 µM,86.1%
same,growth,[6]; 10 µM,71.6%
same,growth,[10]; 1 µM,50%
same,growth,[10]; 10 µM,17.8%
same,growth,[7]; 1 µM,95.6%
same,growth,[7]; 10 µM,61.3%
same,growth,[8]; 1 µM,64.8%
same,growth,[8]; 10 µM,19.1%
same,growth,[9]; 1 µM,103%
same,growth,[9]; 10 µM,107%
